Among all 5,500 compounds or so, about 2,000 (36%) were called active. Inconclusive results (about 18%) are left out. Cut-off read from the data, not from the text of the source: active = normalized growth mostly below about 0.91 (no sharp cut-off); inconclusive = no clear call, values can overlap the other calls; inactive = mostly above about 0.92. Some of the results follow.
Experiment: chemical genetic growth profiling, strain panel (AID 1159580);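 note: tested at 20 µM; growth read once vehicle control cultures reached saturation at 30 °C; 1 = growth at the plate median or of vehicle wells; lower values mean less growth of the strain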
Details: S. cerevisiae deletion strains, growth OD

Measured: normalized growth

O=[N+]([O-])c1cccc(C2CC(c3ccccc3)=Nc3ccccc3S2)c1 (stereo unspecified)
inactive: locus YAR019C, strain CDC15, active compounds read low 0.947 | locus YBL105C, strain PKC1, active compounds read low 0.953 | locus YBR135W, strain CKS1, active compounds read low 0.959 | locus YBR136W, strain MEC1, active compounds read low 0.974 | locus YBR160W, strain CDC28, active compounds read low 0.966 | locus YDL017W, strain CDC7, active compounds read low 0.97 | locus YDL028C, strain MPS1, active compounds read low 0.965 | locus YDL101C, strain DUN1, active compounds read low 0.95 | locus YDL108W, strain KIN28, active compounds read low 0.975 | locus YDL132W, strain cdc53, active compounds read low 0.952 | locus YDL214C, strain PRR2, active compounds read low 0.962 | locus YDR052C, strain DBF4, active compounds read low 0.973 | locus YDR054C, strain cdc34, active compounds read low 0.946 | locus YDR226W, strain ADK1, active compounds read low 0.953 | locus YDR477W, strain SNF1, active compounds read low 0.962 | locus YER123W, strain YCK3, active compounds read low 1 | locus YER133W, strain GLC7, active compounds read low 0.96 | locus YFL009W, strain cdc4, active compounds read low 0.959 | locus YFL029C, strain CAK1, active compounds read low 0.939 | locus YFR003C, strain YPI1, active compounds read low 0.973 | locus YFR019W, strain FAB1, active compounds read low 0.996 | locus YFR028C, strain CDC14, active compounds read low 0.948 | locus YGR040W, strain KSS1, active compounds read low 0.955 | locus YGR052W, strain FMP48, active compounds read low 1.06 | locus YGR092W, strain DBF2, active compounds read low 0.969 | locus YHR030C, strain SLT2, active compounds read low 0.976 | locus YHR079C, strain IRE1, active compounds read low 0.975 | locus YHR082C, strain KSP1, active compounds read low 0.997 | locus YHR205W, strain SCH9, active compounds read low 0.934 | locus YIL147C, strain SLN1, active compounds read low 0.969 | locus YJL095W, strain BCK1, active compounds read low 0.982 | locus YJL128C, strain PBS2, active compounds read low 0.93 | locus YJL157C, strain FAR1, active compounds read low 0.969 | locus YJR016C, strain ILV3, active compounds read low 0.954 | locus YJR066W, strain TOR1 (second series), active compounds read low 0.934 | locus YJR066W, strain TOR1, active compounds read low 0.974 | locus YKL048C, strain ELM1, active compounds read low 0.971 | locus YKL067W, strain YNK1, active compounds read low 0.968 | locus YKL101W, strain HSL1, active compounds read low 0.965 | locus YKL193C, strain SDS22, active compounds read low 0.954 | locus YKL203C, strain TOR2, active compounds read low 1.01 | locus YLR113W, strain HOG1, active compounds read low 0.927 | locus YLR133W, strain CKI1, active compounds read low 0.977 | locus YLR403W, strain SFP1, active compounds read low 0.95 | locus YML070W, strain DAK1, active compounds read low 0.975 | locus YMR001C, strain CDC5, active compounds read low 0.946 | locus YMR205C, strain PFK2 (second series), active compounds read low 0.967 | locus YMR277W, strain FCP1, active compounds read low 0.952 | locus YNL006W, strain LST8, active compounds read low 0.97 | locus YNL020C, strain ARK1, active compounds read low 0.963 | locus YNL161W, strain CBK1, active compounds read low 0.957 | locus YNL183C, strain NPR1, active compounds read low 0.985 | locus YNL207W, strain RIO2, active compounds read low 0.964 | locus YNL222W, strain SSU72, active compounds read low 0.958 | locus YNL307C, strain MCK1 (second series), active compounds read low 0.98 | locus YOL078W, strain AVO1, active compounds read low 0.952 | locus YOL136C, strain PFK27, active compounds read low 0.996 | locus YOR061W, strain CKA2, active compounds read low 0.949 | locus YOR119C, strain RIO1, active compounds read low 0.975 | locus YOR231W, strain MKK1, active compounds read low 0.983 | locus YOR329C, strain SCD5, active compounds read low 0.95 | locus YPL031C, strain PHO85, active compounds read low 0.961 | locus YPL153C, strain RAD53, active compounds read low 0.964 | locus YPL204W, strain HRR25, active compounds read low 0.979 | locus YPL209C, strain IPL1, active compounds read low 0.957 | locus YPL256C, strain CLN2, active compounds read low 0.939 | locus YPR025C, strain CCL1, active compounds read low 0.954 | locus YPR106W, strain ISR1, active compounds read low 0.967 | locus YPR111W, strain DBF20, active compounds read low 0.968 | strain NNK1, active compounds read low 0.963 | strain TSCII, active compounds read low 0.946

Source: PubChem BioAssay AID1159580 (chemical genetic matrix, 2015)
